The values that follow come from ChEMBL document CHEMBL3988442, “University of Dundee, Small-Polar-MMV Screening Library” (2021).

For some of these results: Measured potencies and affinities stand elsewhere.

Holding throughout (set-up): scale not given: direction of the effect not stated beside the values
In test [1] the target is Protein translocase subunit SecA (Escherichia coli (strain K12)) (UniProt P10408). Kind of test: Assay to Identify E. coli SecA ATPase Inhibitors. The note with it: 30 µM. Format: functional.
Test [2] has as its target T1, Ubiquitin-activating enzyme e1, putative (Leishmania donovani (strain BPK282A1)) (UniProt E9BSI1).
T1 sequence (whole entry): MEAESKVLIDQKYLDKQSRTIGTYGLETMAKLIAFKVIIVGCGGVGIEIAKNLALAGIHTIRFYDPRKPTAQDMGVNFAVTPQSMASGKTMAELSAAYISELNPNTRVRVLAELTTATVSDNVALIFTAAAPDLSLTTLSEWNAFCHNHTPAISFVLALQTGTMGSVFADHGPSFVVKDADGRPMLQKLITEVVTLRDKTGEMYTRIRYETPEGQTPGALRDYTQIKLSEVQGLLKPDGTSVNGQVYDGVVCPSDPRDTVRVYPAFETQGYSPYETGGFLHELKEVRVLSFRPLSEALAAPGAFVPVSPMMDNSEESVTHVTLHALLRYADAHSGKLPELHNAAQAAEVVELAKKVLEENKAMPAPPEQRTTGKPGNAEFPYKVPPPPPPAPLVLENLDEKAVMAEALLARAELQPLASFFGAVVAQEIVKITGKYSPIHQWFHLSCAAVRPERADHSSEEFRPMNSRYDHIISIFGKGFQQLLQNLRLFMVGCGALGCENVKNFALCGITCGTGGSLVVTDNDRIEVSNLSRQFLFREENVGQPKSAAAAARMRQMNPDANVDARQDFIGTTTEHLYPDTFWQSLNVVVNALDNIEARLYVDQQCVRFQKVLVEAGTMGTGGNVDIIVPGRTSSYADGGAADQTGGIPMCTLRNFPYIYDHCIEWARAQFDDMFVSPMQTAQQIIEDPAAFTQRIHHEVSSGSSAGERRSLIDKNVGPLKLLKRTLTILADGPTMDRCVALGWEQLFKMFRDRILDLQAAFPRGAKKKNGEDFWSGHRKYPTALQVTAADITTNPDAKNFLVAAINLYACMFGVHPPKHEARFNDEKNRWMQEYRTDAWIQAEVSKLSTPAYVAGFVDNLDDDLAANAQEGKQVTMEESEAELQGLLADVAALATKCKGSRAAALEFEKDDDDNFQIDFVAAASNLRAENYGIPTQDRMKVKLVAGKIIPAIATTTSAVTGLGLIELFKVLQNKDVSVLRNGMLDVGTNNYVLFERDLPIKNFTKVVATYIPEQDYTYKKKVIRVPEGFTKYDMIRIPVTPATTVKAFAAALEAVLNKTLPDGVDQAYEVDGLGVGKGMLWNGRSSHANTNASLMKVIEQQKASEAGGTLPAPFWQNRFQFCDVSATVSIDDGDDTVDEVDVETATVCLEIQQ
Kind of test: Leishmania donovani Ubiquitin Activating Enzyme (LdE1). The format is functional. To be noted: 30 µM.

Test [3] addresses AMP-activated protein kinase, AMPK (Homo sapiens) (UniProt P54646+O43741+P54619+Q9UGJ0+Q9Y478+Q13131+Q9UGI9). As to the kind of experiment: AMP-dependent Kinase enzyme assay. An in vitro enzyme assay that detects ADP turnover that is directly proportional to AMPK activity. This uses naive AMPK that is activated during the assay with MK-8722. The format is functional. To be noted: 30 µM.

For test [4], the target named is Sialic acid-binding Ig-like lectin 9 (Homo sapiens) (UniProt Q9Y336). As to the kind of experiment: Hs-Siglec9 ALPHAscreen SOP 20170721. To be noted: 10 µM.
The test system of another test is Trypanosoma cruzi. As to the kind of experiment: Trypanosoma cruzi phosphomannomutase and mannose-1-phosphate guanylyltransferase assay. The format is functional. To be noted: 10 µM.
Test [5] concerns the target T2, Arginase-2, mitochondrial (Homo sapiens) (UniProt P78540).
T2 sequence (whole entry): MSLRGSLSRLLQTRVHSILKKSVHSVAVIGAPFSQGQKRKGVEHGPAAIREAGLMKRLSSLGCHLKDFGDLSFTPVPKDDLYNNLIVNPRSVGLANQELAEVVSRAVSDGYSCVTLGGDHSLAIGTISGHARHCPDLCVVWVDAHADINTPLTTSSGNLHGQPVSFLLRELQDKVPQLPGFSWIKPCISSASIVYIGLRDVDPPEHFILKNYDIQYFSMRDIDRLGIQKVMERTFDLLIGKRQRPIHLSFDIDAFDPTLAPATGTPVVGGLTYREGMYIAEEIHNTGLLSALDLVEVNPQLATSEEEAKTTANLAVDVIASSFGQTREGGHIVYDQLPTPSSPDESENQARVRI
Kind of test: in vitro enzyme assay to detect the production of urea directly proportional to the activity of Arginase II. Note: in the data most compounds retested in dose-response had high values. The format is functional. To be noted: 33.3 µM.

The target in test [6] is T3, Proteasome subunit beta (Trypanosoma cruzi) (UniProt O96673).
T3 sequence (whole entry): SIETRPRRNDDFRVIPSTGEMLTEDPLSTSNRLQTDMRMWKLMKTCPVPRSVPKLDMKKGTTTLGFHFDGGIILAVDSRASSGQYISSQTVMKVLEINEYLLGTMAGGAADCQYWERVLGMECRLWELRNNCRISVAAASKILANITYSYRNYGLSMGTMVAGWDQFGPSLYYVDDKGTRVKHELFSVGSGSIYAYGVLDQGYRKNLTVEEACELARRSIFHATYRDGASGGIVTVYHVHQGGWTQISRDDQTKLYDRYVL
As to the kind of experiment: Trypanosoma cruzi proteasome chymotrypsin-like activity (TcProtChymo) assay. Note: in the data most compounds retested in dose-response had high values. Format: functional. To be noted: 9.37 µM.

Another test is filed under the species Homo sapiens. As to the kind of experiment: To identify inhibition of the IFN signalling (Jak-Stat) pathway via expression of an eGFP reporter gene under the control of an IFN-stimulated response element (ISRE) containing MxA promoter. The format is functional. The note with it: 30 µM.
The target in test [7] is T4, Tyrosyl-tRNA synthetase, putative (Trypanosoma cruzi (strain CL Brener)) (UniProt Q4DSP6).
T4 sequence (whole entry): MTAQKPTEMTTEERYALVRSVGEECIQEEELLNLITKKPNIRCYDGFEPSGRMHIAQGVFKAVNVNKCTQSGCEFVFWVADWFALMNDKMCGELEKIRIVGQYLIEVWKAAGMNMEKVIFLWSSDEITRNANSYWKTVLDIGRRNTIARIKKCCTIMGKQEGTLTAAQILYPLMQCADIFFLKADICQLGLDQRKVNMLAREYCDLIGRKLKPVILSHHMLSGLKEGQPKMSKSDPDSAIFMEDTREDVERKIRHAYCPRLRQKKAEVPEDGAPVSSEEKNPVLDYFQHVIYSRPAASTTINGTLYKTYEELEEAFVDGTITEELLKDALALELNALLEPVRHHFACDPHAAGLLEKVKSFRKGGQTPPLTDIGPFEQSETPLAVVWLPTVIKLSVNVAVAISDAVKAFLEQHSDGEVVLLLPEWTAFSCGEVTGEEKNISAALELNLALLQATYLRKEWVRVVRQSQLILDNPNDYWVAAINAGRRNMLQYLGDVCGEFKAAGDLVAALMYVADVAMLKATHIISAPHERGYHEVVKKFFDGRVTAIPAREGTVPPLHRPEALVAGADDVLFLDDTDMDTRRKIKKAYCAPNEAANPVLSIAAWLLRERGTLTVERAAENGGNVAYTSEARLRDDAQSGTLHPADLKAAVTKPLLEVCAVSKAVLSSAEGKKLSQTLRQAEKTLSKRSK
As to the kind of experiment: Trypanosoma cruzi tyrosyl tRNA synthetase (TcYRS) _High Tyrosine SOP. Note: in the data most compounds retested in dose-response had high values. The format is functional. The note with it: 30 µM.

The target of test [8] is T4, Tyrosyl-tRNA synthetase, putative (Trypanosoma cruzi (strain CL Brener)). As to the kind of experiment: Trypanosoma cruzi tyrosyl tRNA synthetase (TcYRS) SOP. The format is functional. The note with it: 30 µM.
Test [9] has as its target Chromo domain-containing protein 1 (Saccharomyces cerevisiae (strain ATCC 204508 / S288c) (Baker's yeast)) (UniProt P32657). Kind of test: ScCHD-1 Enzyme Inhibition Assay. Note: in the data most compounds retested in dose-response had high values. The note with it: 30 µM. The format is functional.

Chromo domain-containing protein 1 (Saccharomyces cerevisiae (strain ATCC 204508 / S288c) (Baker's yeast)), sequence (P32657 whole entry, the tested form may be a part): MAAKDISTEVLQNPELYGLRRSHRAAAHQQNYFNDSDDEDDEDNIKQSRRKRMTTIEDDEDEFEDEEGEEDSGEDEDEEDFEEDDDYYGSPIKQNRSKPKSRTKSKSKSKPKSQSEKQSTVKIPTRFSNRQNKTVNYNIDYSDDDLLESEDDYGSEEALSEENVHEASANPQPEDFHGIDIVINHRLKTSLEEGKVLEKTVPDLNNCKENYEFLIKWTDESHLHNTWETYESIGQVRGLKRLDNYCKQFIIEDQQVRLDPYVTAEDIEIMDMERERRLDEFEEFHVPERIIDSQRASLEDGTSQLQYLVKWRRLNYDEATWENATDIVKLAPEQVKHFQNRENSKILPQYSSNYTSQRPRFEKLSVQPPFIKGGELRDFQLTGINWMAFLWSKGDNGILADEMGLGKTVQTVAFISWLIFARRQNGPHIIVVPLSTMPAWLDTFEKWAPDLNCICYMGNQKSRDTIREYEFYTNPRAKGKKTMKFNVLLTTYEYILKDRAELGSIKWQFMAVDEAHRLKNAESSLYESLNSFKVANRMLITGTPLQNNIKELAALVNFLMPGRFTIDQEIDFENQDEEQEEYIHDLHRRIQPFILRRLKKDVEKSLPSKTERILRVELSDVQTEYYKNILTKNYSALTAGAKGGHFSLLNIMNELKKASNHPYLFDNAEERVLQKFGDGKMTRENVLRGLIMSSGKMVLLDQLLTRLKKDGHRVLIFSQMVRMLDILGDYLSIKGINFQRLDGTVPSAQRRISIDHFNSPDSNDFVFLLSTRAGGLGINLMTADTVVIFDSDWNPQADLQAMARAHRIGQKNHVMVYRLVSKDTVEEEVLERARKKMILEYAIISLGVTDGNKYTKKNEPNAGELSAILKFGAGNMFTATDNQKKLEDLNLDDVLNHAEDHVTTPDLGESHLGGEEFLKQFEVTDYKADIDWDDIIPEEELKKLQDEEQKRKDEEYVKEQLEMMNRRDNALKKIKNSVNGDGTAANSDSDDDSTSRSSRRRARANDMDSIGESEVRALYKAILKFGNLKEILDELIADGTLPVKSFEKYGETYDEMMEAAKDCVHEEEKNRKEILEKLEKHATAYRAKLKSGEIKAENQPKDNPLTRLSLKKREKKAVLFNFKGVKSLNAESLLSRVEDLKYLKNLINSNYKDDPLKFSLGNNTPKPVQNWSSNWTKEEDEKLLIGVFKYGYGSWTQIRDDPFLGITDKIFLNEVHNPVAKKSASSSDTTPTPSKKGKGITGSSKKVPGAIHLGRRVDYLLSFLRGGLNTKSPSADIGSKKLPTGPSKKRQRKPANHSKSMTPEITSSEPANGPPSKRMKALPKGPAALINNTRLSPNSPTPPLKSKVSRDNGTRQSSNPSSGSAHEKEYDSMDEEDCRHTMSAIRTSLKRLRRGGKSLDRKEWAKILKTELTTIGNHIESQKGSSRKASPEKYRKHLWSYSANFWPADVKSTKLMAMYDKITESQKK
Sialic acid-binding Ig-like lectin 9 (Homo sapiens), sequence (Q9Y336 whole entry): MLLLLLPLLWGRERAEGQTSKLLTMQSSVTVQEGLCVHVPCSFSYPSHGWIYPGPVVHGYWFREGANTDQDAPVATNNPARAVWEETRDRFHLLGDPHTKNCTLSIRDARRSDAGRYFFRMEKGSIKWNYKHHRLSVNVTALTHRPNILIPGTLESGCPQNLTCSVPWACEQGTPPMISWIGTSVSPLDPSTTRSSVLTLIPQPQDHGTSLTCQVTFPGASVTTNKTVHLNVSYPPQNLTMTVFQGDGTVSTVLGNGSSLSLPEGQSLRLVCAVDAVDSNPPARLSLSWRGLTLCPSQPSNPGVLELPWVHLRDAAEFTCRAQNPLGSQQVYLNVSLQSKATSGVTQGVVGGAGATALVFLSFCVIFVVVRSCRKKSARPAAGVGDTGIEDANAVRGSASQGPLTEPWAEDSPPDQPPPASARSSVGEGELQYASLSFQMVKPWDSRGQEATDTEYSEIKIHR
Protein translocase subunit SecA (Escherichia coli (strain K12)), sequence (P10408 whole entry): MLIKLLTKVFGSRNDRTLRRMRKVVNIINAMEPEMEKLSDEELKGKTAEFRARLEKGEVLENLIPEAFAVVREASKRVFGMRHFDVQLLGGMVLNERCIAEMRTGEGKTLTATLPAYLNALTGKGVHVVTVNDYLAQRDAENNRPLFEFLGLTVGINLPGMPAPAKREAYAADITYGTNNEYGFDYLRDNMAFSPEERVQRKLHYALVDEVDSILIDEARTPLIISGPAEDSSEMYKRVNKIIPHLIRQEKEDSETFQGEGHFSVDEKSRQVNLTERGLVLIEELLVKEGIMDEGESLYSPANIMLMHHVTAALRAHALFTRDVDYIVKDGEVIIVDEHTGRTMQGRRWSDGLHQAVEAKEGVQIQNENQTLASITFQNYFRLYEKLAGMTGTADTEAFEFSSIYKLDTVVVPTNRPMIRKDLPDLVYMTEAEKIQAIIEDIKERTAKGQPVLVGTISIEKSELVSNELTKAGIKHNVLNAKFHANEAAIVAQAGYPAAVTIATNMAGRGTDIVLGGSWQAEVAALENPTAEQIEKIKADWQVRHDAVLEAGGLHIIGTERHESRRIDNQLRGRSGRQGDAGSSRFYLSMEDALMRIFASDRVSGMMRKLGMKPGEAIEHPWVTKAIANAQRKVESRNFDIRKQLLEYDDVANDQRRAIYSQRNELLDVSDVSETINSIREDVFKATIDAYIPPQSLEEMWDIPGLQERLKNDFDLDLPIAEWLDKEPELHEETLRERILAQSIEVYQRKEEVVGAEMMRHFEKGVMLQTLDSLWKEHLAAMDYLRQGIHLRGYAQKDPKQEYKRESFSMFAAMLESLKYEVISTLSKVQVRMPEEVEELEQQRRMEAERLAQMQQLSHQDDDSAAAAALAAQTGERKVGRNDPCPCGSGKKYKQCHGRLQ

Take `CCN1CCC(CNC(=O)NCc2cc(-c3ccc(C)cc3)no2)C1` (stereo unspecified): the Percent Effect in test [1] was 0.151%; in test [2], 0%; in [3] it was -6.65%; in test [4], 3.46%; in the test with Trypanosoma cruzi, 3.44%; in test [5], -3.14%. The Percent Effect in test [6] is 12.2%; in the test filed under Homo sapiens, 5.69%; in [7], 10.9%; in [8] it was 25.6%; in test [9], -5.52%.

On to `CC(C)c1nn(C)c(Cl)c1CNC1CCOc2ccccc21` (stereo unspecified), for which the Percent Effect in test [1] is -3.65%; in test [2], 8.11%; in test [3], -0.168%; in test [4], 9.16%; in the test with Trypanosoma cruzi it was 2.32%; in test [5], 0.185%. Further, the Percent Effect in test [6] is -1.79%; in the test listed under Homo sapiens, 31.4%; in test [7], 8.91%; in [8], 23.2%; in [9] it was -2.97%.

Consider `CC(=O)NCC1CCN(CC2CCOc3ccccc3C2)CC1` (stereo unspecified), for which the Percent Effect is -1.44% in [1]; 15.3% in [2]; -4.21% in test [3]; 14% in test [4]; 1.85% in the test on Trypanosoma cruzi; 9.27% in [5]. Besides, the Percent Effect in test [6] is 13.2%; in the test filed under Homo sapiens, -5.31%; in test [7] it was 4.21%; in test [8] it was 15.4%; in [9], -2.81%.

In the case of `CNC(=O)c1cc2c(nc1N(C)C)CCN(S(=O)(=O)C1CC1)CC2`, the Percent Effect in test [1] was -2.36%; in test [2] it was 10.4%; in test [3] it was -2.46%; in [4], -6.22%; with Trypanosoma cruzi, -10.8%; in test [5], 9.68%. The Percent Effect in test [6] was 8.7%; in the test filed under Homo sapiens it was 0.586%; in test [7], -3.17%; in test [8], -3.85%; in test [9], -7.64%.

As for `c1ccc(C[C@H]2[C@H](N3CCOCC3)CCN2Cc2cccnc2)cc1`, the Percent Effect in [1] is -1.09%; in [2], 2.67%; in test [3] it was 3.8%; in test [4], 7.7%; with Trypanosoma cruzi, -5.21%; in test [5] it was -56.1%. The Percent Effect in test [6] was 4.1%; in the test filed under Homo sapiens it was -7.93%; in [7], 1.04%; in test [8], 12.5%; in [9] it was -4.71%.

As to `CC(=O)N1CCCC1C(=O)NCCOc1cc(C)cc(C)c1` (stereo unspecified), the Percent Effect in [1] was -7.33%; in test [2], 7.79%; in [3], -4.76%; in [4] it was 10.6%; in the test on Trypanosoma cruzi, 3.37%; in [5], -5.34%. Further, the Percent Effect in [6] is -7.43%; in the test filed under Homo sapiens, -4.36%; in test [7], 6.8%; in test [8] it was 12.2%; in test [9], -4.02%.

Turning to `CN1Cc2c(C(=O)Nc3cccnc3)ncn2-c2ccccc2S1(=O)=O`, the Percent Effect in test [1] is -1.38%; in test [2], -5.48%; in test [3] it was -2.46%; in [4], 4.18%; with Trypanosoma cruzi, 0%; in test [5], -4.39%. Moreover, the Percent Effect is 7.79% in test [6]; -3.68% in the test filed under Homo sapiens; 0% in test [7]; 6.17% in test [8]; 0.964% in test [9].

As for `CC(=O)N(Cc1ncc(C)o1)C1CCN(Cc2cccc(C#N)c2)C1` (stereo unspecified), the Percent Effect in test [1] is -5.59%; in [2], 5.41%; in test [3], -3.95%; in test [4], 9.41%; in the test on Trypanosoma cruzi, -2.44%; in test [5], -1.74%. In addition, the Percent Effect in test [6] was 5.24%; in the test filed under Homo sapiens, 5.84%; in [7], 0%; in test [8], 1.24%; in [9], -0.172%.

Consider `Cc1ccc(N2CCCC(NCC(=O)Nc3cc(C)no3)C2)nn1` (stereo unspecified), for which the Percent Effect in [1] is -1.36%; in test [2] it was 13.9%; in test [3], -2.91%; in test [4], -5.54%; with Trypanosoma cruzi, -3.59%; in test [5] it was 0.215%. Besides, the Percent Effect in test [6] is 13%; in the test listed under Homo sapiens, 17.8%; in [7], 1.04%; in [8], 7.59%; in test [9], -23.2%.

On to `CC(=O)Nc1nc(C(=O)N2CCCC(n3nc(C)cc3C)C2)cs1` (stereo unspecified), for which the Percent Effect was -5.42% in test [1]; 0% in test [2]; 5.38% in test [3]; -3.57% in test [4]; -5.13% in the test with Trypanosoma cruzi; -1.8% in test [5]. The Percent Effect in [6] is -7.02%; in the test filed under Homo sapiens it was -2.38%; in [7], -2.46%; in test [8], -11.1%; in test [9], 5.41%.

For the compound `COCc1ccccc1C(=O)N1CCCC(n2nc(C)cc2C)C1` (stereo unspecified), the Percent Effect was -3.82% in test [1]; 5.06% in test [2]; -3.09% in test [3]; 3.7% in test [4]; 4.06% in the test on Trypanosoma cruzi; -6.08% in test [5]. The Percent Effect in [6] is 4.67%; in the test listed under Homo sapiens it was -9.14%; in [7], 4.43%; in test [8], 3.8%; in [9], -4.28%.
